Measured values from PubChem BioAssay (NCI).
About 83,000 compounds went through this panel and 20% of them were active in at least one assay; those are over-represented in the sample as a whole.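 Plates (96-well) were seeded with cells, treated with compound at one concentration, and incubated for 48 hours before percent growth was determined.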 Unmarked numbers belong to inactive results. Calls of active or inactive are those of the source. Rule for the calls: active = growth percent below 10; inactive = the rest.

test system: MDA-MB-468 breast; experiment: NCI-60 one-dose screen, 48 h (100 = growth as untreated, 0 = no growth, -100 = all killed); conditions: 10 µM unless noted

**Q.** `COC1=CC(c2ccc[nH]2)=N/C1=C\c1[nH]c(C)c(C(=O)CCCCC(=O)NCc2ccccc2)c1C` was tested. Which growth did it give?
**A.** 4.21% (active)

**Q.** For `CCN(CC)c1ccc(/C=C2\SC(=O)C(Nc3nnc(-c4cccnc4SCc4ccccc4)o3)C2=O)cc1` (stereo not given), which growth is on record?
**A.** 2.42% (active)

**Q.** With `Nc1nc2c(c3ncccc13)C(c1ccccc1)Cc1ncccc1-2` (stereo not given) as the compound, how does the growth read?
**A.** 55.8%

**Q.** How did the growth turn out when `CN1CCN(Cc2ccc(NC(=O)c3cncc(C#Cc4cnc(N)c5ncccc45)c3)cc2Cl)CC1` was run?
**A.** 85.4%

**Q.** `O=C(Nc1nc2ccccc2[nH]1)C(=O)Nc1nc2ccccc2[nH]1` was tested. Which growth did it give?
**A.** 103%

**Q.** For `C=C(C)[C@@H]1CC[C@]2(C(=O)N3CCN(C)CC3)CC[C@]3(C)[C@H](CC[C@@H]4[C@@]5(C)C/C(=C/c6ccc(C(F)(F)F)cc6)C(=O)C(C)(C)[C@@H]5CC[C@]43C)[C@@H]12`, which growth is on record?
**A.** 107%

**Q.** With `C#CCO[C@H]1CC(CC#C)(CC#C)C(=O)[C@@H]2[C@H]1[C@H]1C[C@@H]3[C@@]4(C)CCC[C@@](C)(C(=O)OC)[C@@H]4CC[C@@]23C=C1C(C)C` as the compound, how does the growth read?
**A.** 94.7%

**Q.** With `COc1ccccc1N1CCN(C(=O)c2ccc3nc(NC(=O)c4ccc(NCCc5ccccc5)c([N+](=O)[O-])c4)sc3c2)CC1` as the compound, how does the growth read?
**A.** 99.1%

**Q.** `CC(C)(C)OC(=O)N1C=C/C(=C\Cn2cc(-c3ccccc3)nn2)CC1` was tested. Which growth did it give?
**A.** 26.4%

**Q.** Which growth does the source give for `O=C(NCc1ccccc1O)c1cccc2ccccc12` here?
**A.** 84.9%

**Q.** `OCc1cnccc1NCCCCOc1ccc(Oc2ccccc2)cc1` was tested. Which growth did it give?
**A.** 30.5%

**Q.** `CCOC(=O)c1cc2c(n1Cc1cc(OC)cc(OC)c1)-c1oncc1CC2` was tested. Which growth did it give?
**A.** -14.1% (active)

**Q.** `O=C(c1nn(-c2ccccc2)c2c1CC(NCc1ccc(F)cc1)CC2)N1CCCCC1` (stereo not given) was tested. Which growth did it give?
**A.** 97%

**Q.** How did the growth turn out when `CC(C)=CCc1cc2c(cc1O)C1=C(C(=O)C3=C(NCCS3(=O)=O)C1=O)C(C=C(C)C)O2` (stereo not given) was run?
**A.** -20.7% (active)

**Q.** Which growth does the source give for `CSc1ccc(-c2ccccc(=O)c2O)cc1` here?
**A.** 11.5%

**Q.** For `CC1c2ccccc2N(S(=O)(=O)c2ccccc2)C1C` (stereo not given), which growth is on record?
**A.** 37.9%

**Q.** With `CCOC(=O)/C=C1\S/C(=N\Nc2cc(=O)[nH]c3ccc(OC)cc23)N(c2ccccc2)C1=O` as the compound, how does the growth read?
**A.** 101%

**Q.** With `O=C(Oc1ccccc1Cl)c1ccc(Cl)cc1Cl` as the compound, how does the growth read?
**A.** 103%

**Q.** Which growth does the source give for `COc1cc2nc(-c3ccc(C(F)(F)F)cc3)cc(OCCN3CCCCC3)c2cc1OC` here?
**A.** 93.6%

**Q.** Which growth does the source give for `COC(=O)C1=C(C(=O)ONCCN(C)C)C2C=CC1(C(Cc1ccccc1)Nc1ccc(F)cc1)O2` (stereo not given) here?
**A.** 75.3%

**Q.** `C[C@@H](O)[C@H]1C(=O)N2C(C(=O)O)=C(SC3CN[C@H](C(=O)N(C)C)C3)[C@H](C)[C@H]12` (stereo not given in full) was tested. Which growth did it give?
**A.** 100%

**Q.** `O=S(=O)(O)c1ccc(N/N=C/c2ccccc2Cl)cc1` was tested. Which growth did it give?
**A.** 107%

**Q.** Which growth does the source give for `CC/C=C\C[C@H]1C/C=C2/C(=O)C(Cl)=C[C@@H]2C/C=C\CCCC(=O)O1` here?
**A.** -69.2% (active)

**Q.** For `COC(=O)[C@@H]1CCCN1C(=O)[C@@H]1CCCN1C(=O)[C@@H](Cc1c[nH]c2ccccc12)NC(=S)Nc1cc(C(F)(F)F)cc(C(F)(F)F)c1`, which growth is on record?
**A.** 2.25% (active)

**Q.** With `CC1=NC2=NN3C(=NN2C(c2ccccc2)=C1)N=NC(c1ccc(Br)cc1)=C3c1ccc(Br)cc1` as the compound, how does the growth read?
**A.** 105%

**Q.** How did the growth turn out when `CCCCCCCCCCCCCCCCC(=O)O.CCCCCCCCCCCCCCCCCC(=O)O.CCCCCCCCCCCCCCCCCC(=O)O.CCCCCCCCCCCCCCCCCC(=O)O.CCCCCCCCCCCCCCCCCC(=O)O.CO[CH-]OC12COC1CC(O)C1(C)C(O)C(OC(C)O)C3=C(C)C(OC(=O)C(O)C([NH-])c4ccccc4)CC(O)(C(OC(=O)c4ccccc4)C21)C3(C)C.[Cu+].[Zn].[Zn].[Zn].[Zn].[Zn]` (stereo not given) was run?
**A.** -13.3% (active)

**Q.** For `COc1ccc(OC)c([C@H]2c3[nH]c4ccccc4c3C[C@H]3C(=O)N(CCCCCCC(=O)NO)CC(=O)N23)c1`, which growth is on record?
**A.** 74.9%

**Q.** For `O=c1[nH]c(=O)c2[nH]c(=O)[nH]c2[nH]1`, which growth is on record?
**A.** 85.6%

**Q.** With `c1cc(CNCCNCc2ccncc2)ccn1` as the compound, how does the growth read?
**A.** 104%

**Q.** For `N#CC1=C(N)Oc2c(c(N)nn2-c2ccccc2)C1c1ccc(Cl)cc1Cl` (stereo not given), which growth is on record?
**A.** 129%

**Q.** For `Cc1ccc(C)c2c1sc1nc3n[nH]c(N)c3c(=N)n12`, which growth is on record?
**A.** 97.1%

**Q.** With `CCc1c(C)c2cc(-n3c(-c4ccc(OC)cc4)csc3=N)c(O)c(C)c2oc1=O` as the compound, how does the growth read?
**A.** 17%

**Q.** How did the growth turn out when `CCOC(=O)c1ccccc1SC(C[N+](=O)[O-])c1ccccc1` (stereo not given) was run?
**A.** 63.7%

**Q.** `CCN(CC)CCN1C(=O)c2c(c3c4ccccc4[nH]c3c3[nH]c4ccccc4c23)C1=O` was tested. Which growth did it give?
**A.** 89.2%

**Q.** Which growth does the source give for `O=C(O)c1cc2ccccc2cc1Nc1ccccc1` here?
**A.** 102%

**Q.** For `S=C(Nc1ccc(Cl)cc1)c1ccccn1`, which growth is on record?
**A.** 98.9%

**Q.** For `CCN(CC)CC(=O)Nc1c(C)cc(C(=O)NN)cc1C`, which growth is on record?
**A.** 107%

**Q.** `N#CCCCCCn1c2ccccc2c2c3c(c4c5ccccc5n(CCCCCC#N)c4c21)C(=O)N(O)C3=O` was tested. Which growth did it give?
**A.** 87.8%

**Q.** With `C=C1CC[C@@H]2[C@@](C)(CCC[C@]2(C)C(=O)O)[C@@H]1CC[C@H](CO)CCO` as the compound, how does the growth read?
**A.** 108%

**Q.** `COCCn1cc(-c2csc(-c3cn(C)c4ccc(Br)cc34)n2)c2cccnc21` was tested. Which growth did it give?
**A.** 54.8%
